Assay outcomes from PubChem.
Sampled rows, rich in hits. Any-hit rate of the full collection: about 21%.
NS1 function inh: inhibitors of influenza NS1 protein function | Potency, µM (doses to about 46.1 µM) | 270,000 compounds, 0.4% hits; calls by dose curve; note: actives are rising curves; nearly all actives have a fitted effect of over 50% in size
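OD600 was taken as the measure of yeast growth restored by compound in an NS1-expressing S. cerevisiae strain. Cells had been washed out of glucose medium and diluted 1:100 into galactose -URA medium, pH 6.0.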
Pf growth 48h: inhibits P. falciparum growth in the first generation, 48 h. 310,000 compounds, 5.9% hits. P. falciparum luciferase growth in erythrocytes, 48 h. Potency, µM (top dose mostly 28.7 µM), hits mostly inhibitors
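Read-out is firefly luciferase luminescence from an integrated reporter in P. falciparum, so falling signal marks reduced parasite growth. Infected erythrocytes were at 2% hematocrit and 0.1% parasitemia (final) in Albumax-supplemented RPMI 1640.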
Pf growth 96h: P. falciparum growth inhibition at 96 hour, primary screen for plastid delayed-death inhibitors | Potency, µM (highest dose often 28.7 µM), hits mostly inhibitors | 320,000 compounds, 6.9% hits | AID 504834 | P. falciparum luciferase reporter growth, 96 h
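Erythrocytes infected with luciferase-expressing P. falciparum were dispensed at 2% hematocrit and 0.05% parasitemia (final), then incubated with compounds 96 hours at 37 C in 5% CO2. Luminescence after detection reagent addition reported growth.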
Shiga toxin inh: Shiga toxin inhibition | Vero cells, Shiga toxin protein synthesis inhibition reporter | inhibition, % at 38.7 µM | 290,000 compounds, 9.2% hits | AID 2315; in the data active = inhibition mostly above about 28%, no sharp cut-off; inactive = mostly below about 43%
Cycloheximide cs: counter-screen for Shiga toxin inhibitors: cycloheximide protein synthesis inhibition; max response, %; cell reporter, cycloheximide protein synthesis inhibition counterscreen; 300,000 compounds, 12% hits; AID 2314; in the data active = max response mostly above about 13%, no sharp cut-off; inactive = mostly below about 14%; note: read at 38.3 µM for the half of the compounds with a filed dose
Large screens that a line does not name were inactive; ! = not active in a repeat. Unless noted, calls come from the whole dose curve; as a rule, active = well fitted inhibition curve with a large enough effect; inconclusive = small, poorly fitted or top-dose-only effect, or another doubt; inactive = no such curve, though single readings can be large or run the other way.

O=C(Nc1cccc(Cl)c1)OCCOc1ccccc1	Pf growth 96h inconclusive, Shiga toxin inh 75, Cycloheximide cs 56
CC(C)(C)C1CCC(OC(=O)C[N+]2(C)CCCC2)CC1 (stereo not given)	Pf growth 48h inconclusive (no result: NS1 function inh)
CCNC(=O)CSc1nc(-c2ccc(F)cc2)cs1	Pf growth 96h inconclusive, Shiga toxin inh 101, Cycloheximide cs 32 (no result: NS1 function inh)
COc1ccc(Br)cc1-c1noc(-c2ccccc2F)n1	none (no result: Pf growth 96h)
CCCCCc1cc(O)c2c3c(c(=O)oc2c1)CN(C)CC3	Pf growth 48h inconclusive
COc1cc2c(cc1OC)-c1cc(Nc3cccc(F)c3)nc(=O)n1CC2	Pf growth 48h inconclusive, Pf growth 96h 4.1µM
COC(=O)c1ccc2c(=O)n(Cc3ccco3)c(SCC(=O)Nc3cc(C)on3)nc2c1	Pf growth 48h 4.7µM
Cc1ccc(-c2cc[n+](Cc3ccccc3)cc2)cc1	Pf growth 48h 0.93µM
Cc1ccc(C2c3[nH]c4ccccc4c3C[C@H]3C(=O)N(c4ccccc4C(=O)NCCN4CCOCC4)C(=O)N23)cc1 (stereo not given in full)	Pf growth 48h 15µM, Pf growth 96h inconclusive
CC(C)C12CN3CCN(CC(C3)/C1=N\NC(=O)Nc1ccccc1)C2	none
O=C(N/N=C/c1c(Cl)cccc1Cl)c1n[nH]c2c1CCCC2	NS1 function inh inconclusive, Shiga toxin inh 132, Cycloheximide cs 94
COc1ccc(/C=N/NC(=O)c2cccc(NC(=O)c3ccccc3Cl)c2)cc1	Cycloheximide cs 50
CC1(C)CC(=O)C(CCC(=O)c2ccccc2)C(C)(C)N1 (stereo not given)	none
CO[C@@H]([CH2][Hg])CN1C(=O)c2ccccc2S1(=O)=O.Cn1c(=O)c2nc[nH]c2n(C)c1=O	none (no result: Pf growth 48h, Pf growth 96h, Shiga toxin inh, Cycloheximide cs)
COC(=O)C1=C(c2ccc(C(C)=O)cc2)C[C@@H]2CC[C@H]1N2C(=O)NC1CC1	none (no result: NS1 function inh, Shiga toxin inh, Cycloheximide cs)
Cc1cc(C(=O)CSc2nnc(C3COc4ccccc4O3)n2C)c(C)n1-c1ccc(F)cc1 (stereo not given)	Pf growth 96h inconclusive
CCOc1cc(/C=C2\COc3ccccc3C2=O)cc(Br)c1OCC(=O)N(C)C	Pf growth 48h inconclusive, Pf growth 96h 10µM
Cc1ccc(SCC(=O)NC2CCS(=O)(=O)C2)cc1C (stereo not given)	none (no result: NS1 function inh, Shiga toxin inh, Cycloheximide cs)
Cc1ccc(/C=N/NC(=O)Cn2nnc(N)n2)o1	none
Cc1nc2ncccn2c1-c1csc(Nc2cccc(C(=O)O)c2)n1	Pf growth 96h inconclusive
Cc1ccc(C(c2sc3ncnn3c2O)N2CCC(C)CC2)cc1 (stereo not given)	NS1 function inh inconclusive, Pf growth 48h inconclusive, Pf growth 96h 5.9µM
Cc1cccc(N(Cc2ccccc2)C(=O)Cc2ccc(S(=O)(=O)N3CCOCC3)s2)c1	Pf growth 48h 13µM, Pf growth 96h inconclusive (no result: NS1 function inh, Shiga toxin inh, Cycloheximide cs)
COCCNc1nc(C(C)(C)C)nc2c1nnn2Cc1ccccc1Cl	Pf growth 48h 8.28µM
C[C@H]1c2cccc(O)c2C(O)=C2C(=O)[C@]3(O)C(O)=C(C(N)=O)C(=O)[C@@H](N(C)C)[C@@H]3[C@@H](O)[C@@H]21	Pf growth 48h 4.65µM, Pf growth 96h 0.738µM, Cycloheximide cs 10.5!
S=C(NCCc1c[nH]c2ccccc12)NC1CCCC1	Pf growth 96h inconclusive, Cycloheximide cs 23
CCN1CCN(CC#CCOc2ccccc2OC)CC1	none (no result: Shiga toxin inh)
CCCCNC(=O)c1ccc(CS(=O)(=O)c2ccc(C)cc2)o1	none
CCC(CC)N1CCN(CC2CC=CCC2)CC1 (stereo not given)	none (no result: NS1 function inh)
Cc1ccsc1/C=N\NC(=O)c1n[nH]c2c1CCC2	Pf growth 96h 10µM, Cycloheximide cs 11
Cc1c(-c2ccc(F)cc2)nc(N)c(C#N)c1-c1cccs1	none
CC1CCN(S(=O)(=O)c2cccc(C(=O)N(Cc3ccccc3)c3ccccn3)c2)CC1	none
COc1cc2c(cc1OC)N1C(=O)CC(OCC(=O)O)C3C4CC5(CCN5C(=O)C4=O)C2C31 (stereo not given)	Pf growth 48h 12µM
Cc1cc(NC(=O)C(C)Oc2ccc(Cl)cc2Cl)no1 (stereo not given)	Pf growth 96h 1.7µM
O=C(C[C@@H]1C=Cc2ccccc2N1C(=O)c1ccccc1)c1ccccc1	none (no result: Pf growth 48h, Pf growth 96h, Shiga toxin inh, Cycloheximide cs)
Cc1cc(NC(=O)CSc2nnc(Cc3ccccc3)n2C)no1	none
O=C(Nc1ccccc1-c1nnc(SCc2ccc(Cl)cc2)o1)c1ccccc1	Pf growth 48h 13µM
COc1cccc(-n2cnc3sc(C)cc3c2=O)c1	none
ClC(Cl)(Cl)c1nc(N/N=C/c2ccncc2)c2ccccc2n1	Pf growth 48h 2.3µM, Pf growth 96h inconclusive (no result: NS1 function inh)
